LANA-H2A inh: blocks KSHV LANA binding to histone H2A/H2B. AID 2629. cell-free LANA-H2A/H2B peptide, fluorescence polarization. inhibition, % (test concentration not listed). hit rate 0.6% among 320,000. Q9QR71; in the data active = inhibition mostly above about 10%, no sharp cut-off; inactive = mostly below about 6.7%
GRK2 inh: inhibitors of human GRK2 displacing RNA aptamer; hit rate 0.59% among 330,000; inhibition of aptamer binding, % at 10 µM; bead flow cytometry, FAM-aptamer displacement from GRK2; AID 488847;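 active = inhibition of aptamer binding above 40%, roughly 3 SD of noise, on plates passing a quality check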;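 also: median bead fluorescence of bound FAM aptamer so fluorescent compounds give negative values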
PKD1 inh: inhibitors of human PKD1 kinase. inhibition, % (no concentration beside the values). hit rate 0.056% among 200,000. PKD1 kinase fluorescence polarization assay
Pemphigus Ab inh: blocks pemphigus antibody binding to human desmoglein-3; P32926; DSG3-coupled beads, scFv-anti-DSG3-GFP binding, flow cytometry; stronger effect = lower value; hit rate 0.48% among 310,000; binding (percent of control), % at 10 µM;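 active = binding more than 3 SD below its plate's average and above zero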
HDAC3 inh: human HDAC3 inhibition | O15379 | recombinant HDAC3, fluorogenic peptide/trypsin coupled, fluorescence | inhibition, % at 8.3 µM | hit rate 0.15% among 320,000 | AID 2718; in the data active = inhibition above about 26%, passing the limit was not always enough
VLA-4 inh: inhibition in a human VLA-4 binding assay; hit rate 0.2% among 330,000; inhibition, % (about 7 µM as worked out from the volumes in the protocol); AID 2557; VLA-4 expressing cells, ligand binding flow cytometry; P13612
VLA-4 allo CP: human VLA-4 allosteric modulation in cherry picked compounds | hit rate 2% among 1,300 | shares compounds with VLA-4 inh | inhibition, % at 6.7 µM | U937 cells, HUTS-21 LIBS mAb binding, flow cytometry; LDV ligand present at threefold Kd; in the data active = inhibition above about 40%
Hits are given with their value. A selection: hits, their analogues and other compounds. The true share with any hit is near 1.8%. Rule as the data show it, unless noted: active = inhibition above about 50%; inactive = the rest.

How did Cc1cc(NC(=O)CCC(=O)N(CC(=O)NC2CCCC2)c2ccc(Cl)cc2)no1 do in these assays?
LANA-H2A inh: inactive; GRK2 inh: inactive; Pemphigus Ab inh: inactive; HDAC3 inh: inactive; VLA-4 inh: inactive

How did O=C(COc1ccccc1)N=C1SC2CS(=O)(=O)CC2N1c1ccccc1F (stereo unspecified) do in these assays?
LANA-H2A inh: inactive; GRK2 inh: inactive; HDAC3 inh: inactive; VLA-4 inh: inactive

What do the screens show for `CCCCCN1C(=O)Cn2c(nc3ccccc3c2=O)C1C` (stereo unspecified)?
LANA-H2A inh: inactive; GRK2 inh: inactive; PKD1 inh: inactive; Pemphigus Ab inh: inactive; HDAC3 inh: inactive; VLA-4 inh: inactive; VLA-4 allo CP: inactive

Results for COc1ccc(-c2nnc3ccc(SCC(=O)N4CCCCC4)nn23)cc1OC ?
LANA-H2A inh: inactive; GRK2 inh: inactive; PKD1 inh: inactive; Pemphigus Ab inh: inactive; HDAC3 inh: inactive; VLA-4 inh: inactive; VLA-4 allo CP: inactive

What do the screens show for `COc1ccc(Cl)cc1NC(=O)C/C(C)=N/NC(=O)c1ccccc1[N+](=O)[O-]`?
LANA-H2A inh: inactive; GRK2 inh: inactive; Pemphigus Ab inh: inactive; HDAC3 inh: inactive; VLA-4 inh: inactive

What do the screens show for `COc1cc2sc(-c3ccccc3OC)c(-c3ccc(OCCN4CCOCC4)cc3)c2cc1OC`?
GRK2 inh: inactive; Pemphigus Ab inh: inactive; VLA-4 allo CP: inactive

What do the screens show for `COc1cccc(OC)c1NC(=O)CN(C)S(=O)(=O)c1ccc2c(c1)OCCO2`?
LANA-H2A inh: inactive; GRK2 inh: inactive; Pemphigus Ab inh: inactive; HDAC3 inh: inactive; VLA-4 inh: inactive

Results for Cc1cccc(OCC(=O)Nc2ccc(N3CCN(C(=O)c4ccccc4)CC3)cc2)c1C ?
LANA-H2A inh: inactive; GRK2 inh: inactive; VLA-4 inh: inactive

How did CC(OC(=O)c1ccc(O)cc1)C(=O)Nc1cc(C(F)(F)F)ccc1Cl (stereo unspecified) do in these assays?
LANA-H2A inh: inactive; GRK2 inh: inactive; Pemphigus Ab inh: inactive; HDAC3 inh: inactive; VLA-4 inh: inactive; VLA-4 allo CP: inactive

How did CCCC(=O)Nc1ccc(NC(=O)c2ccccc2OC)cn1 do in these assays?
LANA-H2A inh: inactive; GRK2 inh: inactive; PKD1 inh: inactive; Pemphigus Ab inh: inactive; HDAC3 inh: inactive; VLA-4 inh: inactive

Results for CC(=N)c1c(O)cc(C)oc1=O ?
Pemphigus Ab inh: inactive

What do the screens show for `CCOC(=O)C1Nc2ccc(Br)cc2C2C=CCC12` (stereo unspecified)?
LANA-H2A inh: inactive; GRK2 inh: inactive; Pemphigus Ab inh: inactive; HDAC3 inh: inactive; VLA-4 inh: inactive

Results for CC(C)[C@H](NC(=O)c1ccccc1F)C(=O)OCC(=O)NC(=O)NC1CCCCC1 ?
LANA-H2A inh: inactive; GRK2 inh: inactive; Pemphigus Ab inh: inactive; HDAC3 inh: inactive; VLA-4 inh: inactive

Results for CC(OC(=O)c1ccccc1NCCO)C(=O)NCC(=O)Nc1ccc(F)c(F)c1F (stereo unspecified) ?
LANA-H2A inh: inactive; GRK2 inh: inactive; Pemphigus Ab inh: inactive; HDAC3 inh: inactive; VLA-4 inh: inactive

Results for Cc1ccc2[nH]c(-c3ccccc3)c(CN3CCCC3)c(=O)c2c1 ?
LANA-H2A inh: inactive; GRK2 inh: inactive; PKD1 inh: inactive; Pemphigus Ab inh: inactive; HDAC3 inh: inactive; VLA-4 inh: inactive

How did Cc1nn(-c2cc(N3CCOCC3)ccc2N)c(=O)c2ccccc12 do in these assays?
LANA-H2A inh: inactive; GRK2 inh: inactive; PKD1 inh: inactive; HDAC3 inh: inactive; VLA-4 inh: 64; VLA-4 allo CP: inactive

How did Cc1ccccc1NC(=O)c1ccc2nc(N3CCOCC3)sc2c1 do in these assays?
LANA-H2A inh: inactive; GRK2 inh: inactive; Pemphigus Ab inh: inactive; HDAC3 inh: inactive; VLA-4 inh: inactive; VLA-4 allo CP: inactive

Results for COc1cc(NC(=O)C2CC(c3ccccc3Cl)=NO2)cc(OC)c1OC (stereo unspecified) ?
LANA-H2A inh: inactive; GRK2 inh: inactive; Pemphigus Ab inh: inactive; HDAC3 inh: inactive; VLA-4 inh: inactive

What do the screens show for `O=C(Nc1ccc(Br)cc1)Nc1ccccc1Cl`?
LANA-H2A inh: inactive; GRK2 inh: inactive; Pemphigus Ab inh: inactive; VLA-4 inh: inactive; VLA-4 allo CP: inactive

How did Cc1ccc(C(=O)c2ccccc2C(=O)OCC(=O)NCC2CCCO2)cc1 (stereo unspecified) do in these assays?
LANA-H2A inh: inactive; GRK2 inh: inactive; PKD1 inh: inactive; Pemphigus Ab inh: inactive; HDAC3 inh: inactive; VLA-4 inh: inactive

What do the screens show for `O=S(Cc1ccc(Cl)cc1)CC(O)COc1ccc(Cl)cc1` (stereo unspecified)?
LANA-H2A inh: inactive; GRK2 inh: inactive; PKD1 inh: inactive; Pemphigus Ab inh: inactive; HDAC3 inh: inactive; VLA-4 inh: inactive

What do the screens show for `CCN(CC)S(=O)(=O)c1ccc(N2CCOCC2)c(NC(=O)c2cc(=O)[nH]c3ccccc23)c1`?
LANA-H2A inh: inactive; GRK2 inh: inactive; PKD1 inh: inactive; Pemphigus Ab inh: inactive; HDAC3 inh: inconclusive; VLA-4 inh: 51; VLA-4 allo CP: inactive

How did Cc1ccc2occ(/C=N/NC(=O)c3ccccc3Br)c(=O)c2c1 do in these assays?
LANA-H2A inh: inactive; GRK2 inh: inactive; Pemphigus Ab inh: inactive; HDAC3 inh: inactive; VLA-4 inh: inactive

What do the screens show for `COc1ccc(N(CC(=O)Nc2ccc(C)cc2)S(=O)(=O)c2c(C)noc2C)cc1`?
LANA-H2A inh: inactive; GRK2 inh: inactive; Pemphigus Ab inh: inactive; HDAC3 inh: inactive; VLA-4 inh: inactive

Results for CCN(CC(=O)NC1CCS(=O)(=O)C1)S(=O)(=O)c1ccc(Cl)cc1C(F)(F)F (stereo unspecified) ?
LANA-H2A inh: inactive; GRK2 inh: inactive; Pemphigus Ab inh: inactive; HDAC3 inh: inactive; VLA-4 inh: inactive

How did CCN1C(=O)[C@H]2[C@@H](c3ccc(C(F)(F)F)cc3)N[C@]3(CCCN(Cc4ccc(OC)cc4)C3=O)[C@H]2C1=O do in these assays?
Pemphigus Ab inh: inactive

How did COc1ccc(C(=O)N(C)Cc2cnn(Cc3ccccc3)c2)cc1S(=O)(=O)N1CCOCC1 do in these assays?
LANA-H2A inh: inactive; GRK2 inh: inactive; Pemphigus Ab inh: inconclusive; HDAC3 inh: inactive; VLA-4 inh: inactive

What do the screens show for `CCOC(=O)CNC(=O)c1ccc2[nH]c3ccccc3c2c1`?
LANA-H2A inh: inactive; GRK2 inh: inactive; PKD1 inh: inactive; Pemphigus Ab inh: inactive; HDAC3 inh: inactive; VLA-4 inh: inactive; VLA-4 allo CP: inactive

How did CC1CCCC(C)N1C(=O)CSc1nnc(COc2ccc(F)cc2)o1 (stereo unspecified) do in these assays?
LANA-H2A inh: inactive; GRK2 inh: inactive; Pemphigus Ab inh: inactive; HDAC3 inh: inactive; VLA-4 inh: inactive
